# JMJD2A Tudor: inhibitors of human JMJD2A Tudor domain; AlphaScreen JMJD2A-Tudor / H3K4me3 peptide binding; Potency, µM (titrated, usually from 114 µM), for the others: at the top dose activity change, negative = inhibition, most hits filed as inhibitors; 390,000 compounds, 4.4% hits; AID 504339; note: % is set by controls: 0 for no effect and ±100 for the full control effect; nearly all actives have a fitted effect of over 50% in size
# L3MBTL1 inh: blocks human L3MBTL1. Potency, µM (series often up to 57.1 µM), without a hit: top-dose activity, negative = inhibition, most hits filed as inhibitors. Q9Y468. 230,000 compounds, 0.66% hits. AID 485360. AlphaScreen L3MBTL1–H3K9me1 peptide binding; note: % is set by controls: 0 for no effect and ±100 for the full control effect; nearly all actives have a fitted effect of over 60% in size
#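 First, the protein-peptide complex forms for 30 min at room temperature (L3MBTL1 50 nM, biotinylated H3K9me1 peptide 75 nM). Next, compounds are pin-transferred and incubated 30 min. Finally, AlphaScreen beads are added and read after 30 min.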
# HP1b binding inh: blocks HP1-beta chromodomain binding to methylated histone tails; AlphaScreen HP1-beta / biotin-H3K9me3 peptide binding; Potency, µM (top dose mostly 114 µM), without a hit: at the top dose activity change, negative = inhibition, actives largely listed as inhibitors; 390,000 compounds, 0.56% hits; note: nearly all actives have a fitted effect of over 70% in size
#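 HP1-beta protein (50 nM final) preincubated 30 min at room temperature with biotinylated H3(1-18)K9me3 peptide (50 nM) in PBS pH 7.4, 0.01% Tween-20, then compound added for 30 min. AlphaScreen streptavidin donor/nickel chelate acceptor beads (10 ug/mL final), 30 min dark, luminescence read.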
# BAZ2B block: BAZ2B (human) inhibition. AlphaScreen BAZ2B-H3K14Ac peptide displacement. Potency, µM (titrated, usually from 114 µM), inactives show at the highest dose activity change, negative = inhibition, usual class: inhibitors. 360,000 compounds, 4.4% hits. AID 504333; note: % is set by controls: 0 for no effect and ±100 for the full control effect; nearly all actives have a fitted effect of over 60% in size
# Target sequence (Q9UIF8 whole entry, looked up): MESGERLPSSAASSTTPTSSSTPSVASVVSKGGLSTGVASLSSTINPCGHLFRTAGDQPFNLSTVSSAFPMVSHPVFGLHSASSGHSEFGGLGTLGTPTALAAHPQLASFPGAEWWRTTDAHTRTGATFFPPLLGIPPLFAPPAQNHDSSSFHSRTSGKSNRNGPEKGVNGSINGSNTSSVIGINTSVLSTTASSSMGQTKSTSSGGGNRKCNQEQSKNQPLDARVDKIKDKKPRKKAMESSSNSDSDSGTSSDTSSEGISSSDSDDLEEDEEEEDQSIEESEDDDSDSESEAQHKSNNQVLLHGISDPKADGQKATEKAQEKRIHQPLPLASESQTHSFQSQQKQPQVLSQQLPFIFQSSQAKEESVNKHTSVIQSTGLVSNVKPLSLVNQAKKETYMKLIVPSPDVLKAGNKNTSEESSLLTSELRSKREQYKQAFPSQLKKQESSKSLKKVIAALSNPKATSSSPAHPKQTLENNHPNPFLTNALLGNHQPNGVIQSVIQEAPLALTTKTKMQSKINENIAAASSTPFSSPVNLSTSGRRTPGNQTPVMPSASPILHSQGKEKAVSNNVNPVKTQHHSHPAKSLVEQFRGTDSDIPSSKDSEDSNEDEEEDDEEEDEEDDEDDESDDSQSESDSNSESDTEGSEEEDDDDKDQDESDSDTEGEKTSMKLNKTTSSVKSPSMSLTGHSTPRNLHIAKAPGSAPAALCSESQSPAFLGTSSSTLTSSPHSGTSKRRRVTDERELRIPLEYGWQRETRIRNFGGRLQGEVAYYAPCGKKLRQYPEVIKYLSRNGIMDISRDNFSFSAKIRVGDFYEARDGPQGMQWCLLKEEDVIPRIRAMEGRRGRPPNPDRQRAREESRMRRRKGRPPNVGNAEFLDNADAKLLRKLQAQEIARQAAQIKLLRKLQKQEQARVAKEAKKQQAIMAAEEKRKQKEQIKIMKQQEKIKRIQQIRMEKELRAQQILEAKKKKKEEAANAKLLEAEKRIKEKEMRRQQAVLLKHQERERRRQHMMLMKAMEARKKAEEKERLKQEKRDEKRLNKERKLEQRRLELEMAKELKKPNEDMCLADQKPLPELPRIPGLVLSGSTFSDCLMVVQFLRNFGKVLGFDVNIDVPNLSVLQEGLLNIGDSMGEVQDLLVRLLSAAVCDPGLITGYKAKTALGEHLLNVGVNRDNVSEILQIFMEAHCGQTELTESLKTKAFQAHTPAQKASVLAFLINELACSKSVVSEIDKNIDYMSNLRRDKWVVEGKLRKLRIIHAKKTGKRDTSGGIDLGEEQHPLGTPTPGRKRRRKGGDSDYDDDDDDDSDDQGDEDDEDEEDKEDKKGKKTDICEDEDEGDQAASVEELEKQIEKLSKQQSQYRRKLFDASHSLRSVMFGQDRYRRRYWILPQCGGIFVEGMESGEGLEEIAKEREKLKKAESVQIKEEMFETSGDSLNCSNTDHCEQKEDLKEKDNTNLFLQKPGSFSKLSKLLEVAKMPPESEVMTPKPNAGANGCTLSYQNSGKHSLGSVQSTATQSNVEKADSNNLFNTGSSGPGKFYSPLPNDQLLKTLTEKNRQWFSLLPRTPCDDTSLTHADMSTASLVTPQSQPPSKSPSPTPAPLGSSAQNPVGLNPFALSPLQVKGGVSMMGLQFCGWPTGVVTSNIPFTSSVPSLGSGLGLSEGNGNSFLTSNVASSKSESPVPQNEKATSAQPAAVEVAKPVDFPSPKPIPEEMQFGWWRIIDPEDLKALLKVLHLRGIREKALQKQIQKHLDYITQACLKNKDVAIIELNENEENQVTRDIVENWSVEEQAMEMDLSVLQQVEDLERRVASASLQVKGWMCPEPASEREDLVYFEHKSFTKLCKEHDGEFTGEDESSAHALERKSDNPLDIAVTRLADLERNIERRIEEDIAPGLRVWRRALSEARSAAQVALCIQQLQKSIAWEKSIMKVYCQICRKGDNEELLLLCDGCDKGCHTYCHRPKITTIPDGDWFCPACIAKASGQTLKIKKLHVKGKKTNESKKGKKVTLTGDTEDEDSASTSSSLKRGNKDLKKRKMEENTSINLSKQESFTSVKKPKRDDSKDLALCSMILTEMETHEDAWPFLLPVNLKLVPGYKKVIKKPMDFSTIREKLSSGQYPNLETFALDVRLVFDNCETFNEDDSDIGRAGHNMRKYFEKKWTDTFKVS
#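 Inhibition is scored as reduced AlphaScreen emission. The BAZ2B/b-H3(5-23)K14Ac complex (50 nM each) in PBS pH 7.4, 0.01% Tween-20 meets compound (up to 110 uM) for 30 min at RT before bead addition.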
# G9a inh: G9a (human) methyltransferase inhibition; Q96KQ7; G9a H3K9 monomethylation, AlphaScreen, 2 h; Potency, µM (top dose mostly 102 µM), for the others: top-dose activity, negative = inhibition, most hits filed as inhibitors; 350,000 compounds, 8.8% hits; note: % is set by controls: 0 for no effect and ±100 for the full control effect; nearly all actives have a fitted effect of over 75% in size
#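 Chemiluminescent proximity detection of H3K9 monomethylation, read after 10 min bead incubation in the dark. Reaction: 20 nM G9a, 500 nM biotin-H3K9 peptide, 20 uM SAM cofactor, 2 h, room temperature, following 15 min enzyme-compound preincubation.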
# The depositor's hits bear a star; ? = inconclusive; / = no result shown; ! = not active in a repeat; [ ] = dose if it differs, or a comment. A selection: hits, their analogues and other compounds. The true share with any hit is near 11%. Calls come from the whole dose curve; as a rule, active = well fitted inhibition curve with a large enough effect; inconclusive = small, poorly fitted or top-dose-only effect; inactive = no such curve, though single readings can be large or run the other way. Potency is the fitted concentration of half-maximal effect.
SMILES,JMJD2A Tudor,L3MBTL1 inh,HP1b binding inh,BAZ2B block,G9a inh
CC1CC(C)CN(CCCNC(=O)c2ccc(N3CCCC3=O)cc2)C1 (stereo not given),-12.5%,/,17.8%,0.0%,7.94µM*
COc1ccc(N2CCN(c3oc(/C=C/c4ccc(F)cc4)nc3C#N)CC2)cc1,-33.0%,/,-3.2%,-30.7%,?
COc1ccc(-n2nc(C(=O)Nc3ccc(Cl)cn3)c3c4ccccc4n(C)c3c2=O)cc1Cl,-6.0%,/,16.2%,/,-7.6%[59 µM]
CC(=O)C(=Cc1ccc(C(=O)O)cc1)C(C)=O,-2.8%,?,51.3%,?,56.2µM*
COc1ccccc1N1CCN(Cc2cc3c(cc2O)OCO3)CC1,?,/,-15.6%,?,10µM*
CCn1cc(C(=O)O)c(=O)c2cc(OC)ccc21,8.91µM*,2.3%,-6.9%,?,?
Cc1cccc(OCC(=O)Nc2ccc(N3CCCC3)cc2)c1C,?,-11.8%,-23.5%,/,28.2µM*
Cc1[nH]c2ccccc2c1/C=N/NC(=O)CCC(=O)NCc1ccccc1,11.2µM*,-6.1%,-24.1%,-21.5%,-6.0%
CCOC(=O)/C=C/C(=O)Nc1ccc(S(=O)(=O)N(C)c2ccccc2)cc1,-29.3%,/,7.6%,-17.5%,44.7µM*
Cc1cccc(NC(=O)c2sc3nc(N4CCOCC4)c4c(c3c2N)CC(C)(C)OC4)c1,-12.7%,/,32.3%,-3.4%,-40.7%[59 µM]
CCNC(=O)COc1ccc(/C=C2\COc3ccccc3C2=O)cc1OC,-25.8%,/,4.0%,-9.2%,39.8µM*
COc1ccc(-c2c(C)nn3c(-c4ccccc4)cc(-c4ccccc4)nc23)cc1,?,/,?,14.0%,?
CSc1ccc(CNC(=O)CN2C(=O)C3CCCCN3c3ccc(C(=O)N4CCCC4)cc32)cc1 (stereo not given),-13.7%,/,21.8%[57 µM],-13.0%,-16.6%[59 µM]
CCCNC(=S)N1CCC(NC(=O)c2cccc(C)c2)CC1,-7.6%,-3.6%,29.1%,-1.4%,/
O=C(Cn1c(=O)oc2ccccc21)Nc1nc(-c2ccccc2)cs1,-9.4%,10.0%,-4.4%,12.3%,10.5%[59 µM]
Cc1ccc(C(=O)O)cc1-c1ccc(/C=C2/NC(=O)N(c3ccccc3)C2=O)o1,50.1µM*,/,?,31.6µM*,10µM*
COc1ccc(CN2CCN(Cc3ccc4cc(F)ccc4n3)CC2CCO)c(C)c1C (stereo not given),-26.7%,-1.8%,50.8%,-33.3%,50.1µM*
COc1ccc(OC)c(NC(=O)NNS(=O)(=O)c2ccc(C)cc2C)c1,-6.6%,/,15.0%,-16.4%,30.0%
O=C(O)Cn1ccc2ccccc21,-16.4%,/,32.5%,-14.9%,23.0%[12.7 µM]
Cc1cccc(-c2nc(CSc3nncn4c3cc3oc(C)cc34)c(C)o2)c1,-18.7%,/,39.8%,-29.0%,-4.1%[59 µM]
CC(O)CN(CCC(N)=O)CCC(N)=O (stereo not given),?,5.9%,-27.1%,56.2µM*,35.5µM*
Cc1cc(C(=O)NNc2ccc(F)cc2)no1,-3.5%,5.3%,37.2%,3.2%,28.2µM*
Cc1ccc(C(=O)Nc2nccs2)cc1,-2.9%,8.5%,42.0%,-1.0%,7.4%
Cc1onc(-c2ccccc2)c1C(=O)Nc1cccc(S(=O)(=O)N2CCCCC2)c1,-18.5%,-6.8%,13.6%,/,/
COC(=O)c1cc2c(cc1N)OCCO2,-21.7%,-2.9%,20.5%,?,56.2µM*
SMILES,JMJD2A Tudor,L3MBTL1 inh,HP1b binding inh,BAZ2B block,G9a inh
COc1cc(/C=C/c2[nH]c(=O)[nH]c(=O)c2[N+](=O)[O-])cc([N+](=O)[O-])c1O,?,/,-8.0%,56.2µM*,44.7µM*
CN(CC(=O)NCc1ccco1)S(=O)(=O)c1cccc2cccnc12,-12.4%,/,37.3%,-7.8%,70.8µM*
CC(C)COC(=O)c1cc(-c2ccc(/C=N/n3cnnc3)o2)ccc1Cl,-33.3%,-6.5%,7.4%,6.0%,10µM*
COc1ccccc1OCCOc1ccc(/C=C2/C(=N)N3OC(C)=CC3=NC2=O)cc1OC,-36.0%,-0.5%,11.1%,-26.3%,70.8µM*
O=[N+]([O-])c1c(NCCO)cc(N2CCCCCC2)c2nonc12,-22.9%,-1.5%,8.5%,-23.4%,13.1%
CN1CCc2c(sc(NC(=O)c3ccc(S(=O)(=O)N4CCCC4)cc3)c2C(N)=O)C1,-9.9%,/,24.5%,-2.3%,15.1%
Cc1ccc(Nc2nc(NCc3ccco3)nc3nccnc23)c(C)c1,?,/,160.3%,/,/
Cc1ccccc1OCCCC(=O)Nc1ccc(N2CCOCC2)cc1,-21.5%,-9.6%,9.1%,0.6%,44.7µM*
COc1cccc(C2=NOC(C(=O)N3CCc4ccccc4C3)C2)c1 (stereo not given),-12.0%,18.2%,36.4%,10.9%,7.94µM*
Cc1ccc(-c2noc(-c3ccc(NCc4ccco4)c([N+](=O)[O-])c3)n2)cc1,-14.2%,/,48.9%,-21.3%,-12.9%[59 µM]
CC1NC(=O)NC1CCCCCC(=O)Nc1ccc(F)c(Cl)c1 (stereo not given),?,0.316µM*,1.12µM*,0.794µM*,1µM*
Cc1ccc(Cn2c(C(C)Nc3nc(-c4ccc(F)cc4)cs3)nc3cc(C(F)(F)F)ccc32)cc1 (stereo not given),?,/,-22.5%,/,/
CCOC(=O)N1CCN(Cc2nc3cc(NC(=O)c4ccccc4OC)ccc3n2C(C)C)CC1,50.1µM*,/,23.9%,79.4µM*,?
COc1ccccc1-c1nnc(C2CCN(C(=O)c3cccc(C)c3)CC2)o1,-6.3%,/,28.0%,-11.2%,-0.8%[59 µM]
CC1=CN2C(=N)/C(=C/c3ccc(C)o3)C(=O)N=C2S1,-5.6%,-9.1%,14.3%,?,-3.8%[59 µM]
c1coc(CNc2nc(-c3ccncc3)cs2)c1,?,-4.6%,-30.4%,-10.9%,-24.2%[59 µM]
COc1ccc(CNC(=O)CC2C[C@H](C(=O)N3CCOCC3)[C@@]3(CCC4CCCC4)c4[nH]c5ccccc5c4CCN3C2=O)cc1OC (stereo not given in full),?,-5.1%,-6.5%,/,/
COc1ccccc1CNC(=O)c1ccc(Br)o1,-18.6%,-2.5%,51.9%,-2.7%,35.5µM*
CC(C)(CC(=O)O)CC(=O)N1CCN(c2nc3cc(Cl)ccc3s2)CC1,-5.8%,/,35.3%,0.0%,9.7%
O=C(Nc1nnc(S(=O)(=O)N2CCN(c3ccc(F)cc3)CC2)s1)c1ccco1,?,/,23.5%,?,44.7µM*
CN(C)Cc1ccccc1-c1cc(NCc2ccccc2)ncn1,/,/,/,/,12.1%[0.501 µM]
CN(C)CCCNC(=O)/C(=C\c1ccc(-c2cccc([N+](=O)[O-])c2)o1)NC(=O)c1ccccc1,?,-1.9%,-4.9%,-39.0%,50.1µM*
CCc1ccc(OCC2c3cc(OC)c(OC)cc3CCN2C(=O)c2ccc(S(=O)(=O)N3CCCC3)cc2)cc1 (stereo not given),-32.4%,/,-10.6%,?,-44.4%[59 µM]
COc1cc(C)c(CNC2CCCCC2)cc1C,5.01µM*,/,?,?,31.6µM*

# Compound activity deposited in PubChem by National Center for Advancing Translational Sciences (NCATS).
